Sm TGR inh = S. mansoni TGR enzyme inhibition; purified TGR, DTNB reduction, TNB absorbance 405 nm; Potency, µM (titrated, usually from 114 µM), inactives show at the top dose activity change, negative = inhibition, usual class: inhibitors; 3% of 360,000 active; note: % is set by controls: 0 for no effect and ±100 for the full control effect; nearly all actives have a fitted effect of over 60% in size
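Kinetic colorimetric format: TGR-catalysed, NADPH-driven DTNB reduction monitored via TNB absorbance. Enzyme dispensed at 20 nM; compound exposure 15 min at room temperature before reaction start.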
AmpC inh detg = AmpC beta-lactamase inhibition with detergent present; AmpC hydrolysis of nitrocefin, absorbance 480 nm, 0.01% Triton; P00811; 0.041% of 370,000 active; Potency, µM (highest dose often 114 µM), inactives show at the top dose activity change, negative = inhibition, actives largely listed as inhibitors;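 note: 0% = no-compound wells and -100% = no-enzyme wells; nearly all actives have a fitted effect of over 25% in size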
Target sequence (P00811 whole entry, looked up): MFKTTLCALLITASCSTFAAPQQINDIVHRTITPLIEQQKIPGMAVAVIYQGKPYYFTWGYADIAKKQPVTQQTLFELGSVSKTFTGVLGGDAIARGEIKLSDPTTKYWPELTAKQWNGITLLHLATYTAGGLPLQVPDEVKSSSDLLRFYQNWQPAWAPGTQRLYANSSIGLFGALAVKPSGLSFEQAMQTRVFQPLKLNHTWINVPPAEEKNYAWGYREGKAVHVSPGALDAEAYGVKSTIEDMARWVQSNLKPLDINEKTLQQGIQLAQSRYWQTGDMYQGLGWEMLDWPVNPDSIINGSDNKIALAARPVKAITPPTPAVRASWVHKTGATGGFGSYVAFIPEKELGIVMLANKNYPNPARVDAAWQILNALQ
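20 mM phosphate pH 7.0 + 0.01% (detergent screen) or 0.0001% Triton X-100; 5.3 nM AmpC reagent; cpd preinc 15 min RT; nitrocefin (800 uM stock) to start; A480 q20 s × 4 min; Activity was normalised to no-enzyme and no-compound control wells.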
Pf growth 48h = P. falciparum growth inhibition at 48 hours (one generation). Potency, µM (top dose mostly 28.7 µM), without a hit: at the highest dose activity change, negative = inhibition, most hits filed as inhibitors. 5.9% of 310,000 active. AID 504832. P. falciparum luciferase growth in erythrocytes, 48 h; note: % is set by controls: 0 for no effect and ±100 for the full control effect
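Luminescence readout; reporter = integrated firefly luciferase in P. falciparum. RBC culture at 2% hematocrit, 0.1% parasitemia final, 37 C/5% CO2; decreased signal taken as growth inhibition.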
SARS PLpro yeast = SARS-CoV PLP inhibition in yeast; S. cerevisiae expressing SARS-CoV PLpro, growth rescue; Potency, µM (series often up to 32.9 µM), for inactives: top-dose activity, positive = growth rescue, hits mostly activators; 0.19% of 330,000 active; AID 485353; calls by dose curve; note: 0% is about no effect; nearly all actives have a fitted effect of over 55% in size
AmpC no deterg = blocks E. coli AmpC beta-lactamase in detergent-free assay. AmpC nitrocefin hydrolysis, absorbance 480 nm, 0.0001% Triton. AID 485341. Potency, µM (top dose mostly 57.1 µM), without a hit: top-dose activity change, negative = inhibition, actives largely listed as inhibitors. 0.52% of 330,000 active;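 note: plate controls were no compound for no effect and no enzyme for full effect; nearly all actives have a fitted effect of over 20% in size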
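AmpC (5.3 nM in the dispensed reagent) in 20 mM phosphate pH 7.0 with 0.01% (detergent screen) or 0.0001% Triton X-100 was preincubated with compounds for 15 min at room temperature. Nitrocefin was then added from an 800 uM solution, and hydrolysis was followed at 480 nm.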
Pf growth 96h = P. falciparum growth inhibition at 96 hour, primary screen for plastid delayed-death inhibitors; P. falciparum luciferase reporter growth, 96 h; Potency, µM (top dose mostly 28.7 µM), inactives show top-dose activity change, negative = inhibition, actives largely listed as inhibitors; 6.9% of 320,000 active; note: % is set by controls: 0 for no effect and ±100 for the full control effect
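Erythrocytes infected with luciferase-expressing P. falciparum were dispensed at 2% hematocrit and 0.05% parasitemia (final), then incubated with compounds 96 hours at 37 C in 5% CO2. Luminescence after detection reagent addition reported growth.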
The depositor's hits bear a star; u = inconclusive; x = no result shown. Most compounds without a hit are left out; they make up all but 12% or so of the library. Unless noted, calls come from the whole dose curve; as a rule, active = well fitted curve in the direction sought with a large enough effect; inconclusive = small, poorly fitted or top-dose-only effect, or another doubt; inactive = no such curve, though single readings can be large; an effect the other way counts as inactive or inconclusive. Potency is the fitted concentration of half-maximal effect.

SMILES	Sm TGR inh	AmpC inh detg	Pf growth 48h	SARS PLpro yeast	AmpC no deterg	Pf growth 96h
C=CCN1C(=O)NC2(O)C(=O)c3ccccc3C12O (stereo not drawn)	-1%	-2%	10%	3%	-11%	58%
C/C(=N\N1CCCCCC1)c1c(O)n(C2CCCCC2)c(=O)[nH]c1=O	17%	2%	u	0%	-4%	13µM*
O=C(NC1=NCCS1)C1CCN(S(=O)(=O)c2ccc(Cl)cc2)CC1	50µM*	4%	u	1%	-17%	u
C=CCn1c(=N)n(CC(=O)c2ccc(Cl)cc2)c2ccccc21	2%	1%	u	0%	-34%	0%
COCCC(=O)N1CCc2ccc(NC(=O)c3ccc(C(F)(F)F)cc3)cc2C1	-5%	u	3%	-4%	48%	0%
CCOc1ccc(NC(=O)CN2C(=O)C3(SCC(=O)N3c3ccc(F)cc3)c3ccccc32)cc1 (stereo not drawn)	8%	21%	x	x	x	x
CC(C)COC(=O)CCNc1n[nH]c(=O)[nH]c1=O	3%	3%	0%	2%	-16%	9.3µM*
O=C(O)c1ccccc1Nc1ccccc1	-7%	-19%	5%	x	-18%	8%
CCN1C(=O)/C(=C2/C(=O)N3c4c(cc(OC(C)=O)cc42)C(C)=CC3(C)C)SC1=S	-10%	-7%	12%	16%	-18%	32%
O=C(NC1CCCCC1)C1Cc2ccccc2CN1S(=O)(=O)c1ccc(F)cc1 (stereo not drawn)	-3%	u	u	-5%	-3%	13µM*
Cc1ccc(SCC(=O)Nc2ccc(N3CCN(C)CC3)c(F)c2)c(C)c1	x	7%	u	0%	85%	u
COc1ccc(-c2nc3c4ccccc4n(CC(=O)Nc4cc(F)ccc4F)c(=O)n3n2)cc1	8%	4%	x	x	x	x
COCC(=O)N1CCC(Oc2ccc(C(=O)NCc3cc(C)no3)cc2)CC1	-4%	-1%	8%	u	1%	4.1µM*
COC(=O)C1C2C=CC3(CN(Cc4ccco4)C(=O)C13)O2 (stereo not drawn)	28µM*	1%	22%	6%	10%	u
COc1cc(-c2nc3n(c(=O)c2C#N)CCS3)cc(OC)c1OC	1%	u	u	-2%	-14%	0.66µM*
CC1(C)CC(=O)C(CC2C(=O)CC(C)(C)CC2=O)C(=O)C1	2µM*	2%	1%	0%	-8%	u
Cc1cccc(NCCC(=O)c2ccc([N+](=O)[O-])cc2)c1C	x	9%	6%	-7%	-21%	38%
CCOC(=O)C1=C(N)OC2=C(C(=O)CCC2)C12C(=O)N1c3c(ccc(C)c32)C(C)=CC1(C)C (stereo not drawn)	-2%	-2%	u	u	197%	12µM*
O=C(NCCCN1CCN(c2ccc(F)cc2)CC1)c1cccc(N2CCCC2=O)c1	7%	-5%	12µM*	u	-3%	x
Cc1cc(CN2CCN(CCC#N)CC2)c(O)c(C2(C)CCCCC2)c1	-14%	2%	9.3µM*	0%	4%	11%
CCCc1nc2ccc(Br)cc2c(=O)n1-c1ccc([N+](=O)[O-])c(C(F)(F)F)c1	-4%	3%	12µM*	-19%	-29%	34%
CCOC(=O)C1CCCN(Cc2c(C(=O)N3CCCCC3)nc3c(C)cccn23)C1 (stereo not drawn)	-9%	10%	-12%	1%	57%	23%
Cc1cc(C)nc(SCc2nnc(SCC(=O)Nc3ccc(C)c(C)c3)n2Cc2ccco2)n1	u	2%	u	2%	96%	13µM*
COC(=O)CN1C(=S)N(Cc2ccccc2)C(=O)C1CC(=O)Nc1ccc(Br)cc1 (stereo not drawn)	2%	0%	15µM*	-30%	-13%	u
O=C(C1CCN(c2nc3ccc(Br)cc3s2)CC1)N1CCC2(CC1)OCCO2	-3%	0%	41%	6%	70%	4.7µM*
COc1ccccc1NC(=O)CCc1nnc2ccc(N3CCCCC3)nn12	4%	0%	-27%	-2%	86%	4.1µM*

Assay outcomes as filed in PubChem.
